This is part of a sample that, as a whole, favours compounds with a hit. Of some 79,000 tested, about 15% had one in any assay. No stated cut-off is given here; in the data, active means growth inhibition above about 70%; inactive means the rest.
Key:
[1] = NCI Yeast Anticancer Drug Screen. Data for the rad50 strain (AID 155);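 further: 0% = growth of vehicle-only cultures of the same strain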; settings: S. cerevisiae rad50 strain growth inhibition, stronger effect = higher value; at 50.0 µM unless noted
Outline: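 Yeast carrying a defined DNA repair defect were exposed to test compounds, and growth was compared with vehicle-treated controls to give percent inhibition.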

[2] = NCI Yeast Anticancer Drug Screen. Data for the mec2-1 strain (AID 157); settings: S. cerevisiae mec2-1 strain, stronger effect = higher value; at 50.0 µM unless noted
Outline: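 Mutant yeast (mec2-1) grown with compound; growth inhibition relative to vehicle control reported.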

[3] = NCI Yeast Anticancer Drug Screen. Data for the sgs1 mgt1 strain (AID 161);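 further: 0% = growth of cultures given vehicle only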; settings: S. cerevisiae sgs1 mgt1 strain, stronger effect = higher value; at 50.0 µM unless noted
Outline: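 Compounds are added to genetically altered yeast, and growth is compared with cultures given vehicle alone to give percent inhibition.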

[4] = NCI Yeast Anticancer Drug Screen. Data for the cln2 rad14 strain (AID 165);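 further: 0% = growth equal to vehicle treated cultures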; settings: S. cerevisiae cln2 rad14 strain, stronger effect = higher value; at 50.0 µM unless noted
Outline: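 Readout is yeast growth inhibition versus vehicle-treated controls, using a strain with cln2 and rad14 alterations exposed to compound.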

[5] = NCI Yeast Anticancer Drug Screen. Data for the bub3 strain (AID 167); settings: S. cerevisiae bub3 mutant strain, stronger effect = higher value; at 50.0 µM unless noted
Outline: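 Compounds were applied to a genetically altered yeast strain carrying a cell-cycle control defect. Growth inhibition was scored against vehicle-treated controls.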

[6] = NCI Yeast Anticancer Drug Screen. Data for the mlh1 rad18 strain (AID 175); settings: S. cerevisiae mlh1 rad18 strain growth inhibition, stronger effect = higher value; at 50.0 µM unless noted
Outline: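 Genetically defined yeast (DNA repair-deficient) exposed to compounds; growth inhibition determined relative to vehicle.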

Measured: growth inhibition

O=C(CNC(=O)C(Cc1ccccc1)N1C(=O)c2ccccc2C1=O)Nc1ccccc1 (stereo unspecified)
inactive: [1] 34.4% | [2] -1.55% | [3] 46.3% | [4] 5% | [5] 17.4% | [6] 6.55%

CC1(C)C=C(C(c2cccc([N+](=O)[O-])c2)N2CCCCC2)C(=O)c2ccccc21 (stereo unspecified)
inactive: [1] -26.9% | [2] -10.7% | [3] -13.2% | [4] -40.9% | [5] -0.9% | [6] -13.3%

O=C(CCCCCCCC(=O)NO)NO
inactive: [1] -10.8% | [2] 6.6% | [3] 12.8% | [4] 3.65% | [5] 2.5% | [6] -9.4%

COc1ccc(CNC(=O)CC(C)=O)cc1
inactive: [1] -6.7% | [2] -17.5% | [3] 3.35% | [4] 7.25% | [5] 13% | [6] 0.95%

COc1ccc(NC(=O)CC(=O)n2nc(-c3ccccc3)c(N=Nc3ccccc3C(=O)O)c2-c2ccccc2)cc1
inactive: [1] -28.8% | [2] -13.1% | [3] -2.05% | [4] 2.85% | [5] 2.25% | [6] -13.5%

O=C1c2cc3c(cc2CC12Cc1cc4c(cc1C2=O)CCC4)CCCC3 (stereo unspecified)
inactive: [1] 6.45% | [2] -52.5% | [3] 1.45% | [4] -29.1% | [5] 0.35% | [6] -22.5%

CSc1ccc(NC(=O)Nc2cc(C)ccc2N=Nc2ccc(C)cc2)cc1
inactive: [1] -1.5% | [2] -2.35% | [3] -4.95% | [4] -9.3% | [5] -4.75% | [6] 17.5%

COc1ccc(NC(=O)c2ccc(OC)cc2)cc1
inactive: [1] 0.7% | [2] -8.9% | [3] 5.2% | [4] 1.95% | [5] 7.85% | [6] -3.7%

CSC1=NC(C(N)=O)C(N)N1C (stereo unspecified)
inactive: [1] -3.1% | [2] -16.4% | [3] 6.3% | [4] 17.4% | [5] 1.35% | [6] 12%

OCC1C(CO)C2CC1C1N=NN(c3ccccc3)C21 (stereo unspecified)
inactive: [1] -4.8% | [2] 4.3% | [3] 8.25% | [4] -11.9% | [5] -0.35% | [6] -13.3%

CC(C)NS(=O)(=O)OCC(O)(CC(Cl)(Cl)Cl)c1ccccc1 (stereo unspecified)
inactive: [1] 23.8% | [2] 4.2% | [3] 16.9% | [4] 21.9% | [5] 11.7% | [6] 38.7%

CC1CCC(c2ccccc2)(c2ccccc2)C1=O (stereo unspecified)
inactive: [1] 11.8% | [2] -1.8% | [3] -2.5% | [4] -15% | [5] -1.15% | [6] -2.25%

CC1=C(C(=O)Nc2ccccc2)C(c2ccc3c(c2)OCO3)C(C(=O)Nc2ccccc2)=C(C)N1
inactive: [1] 38.3% | [2] 33.5% | [3] 10.5% | [4] 17.1% | [5] 38.5% | [6] 27.1%

COc1ccc(CCn2c(=O)c3ccccc3n(C)c2=O)cc1
inactive: [1] 17.9% | [2] -4.2% | [3] 13.2% | [4] 34.2% | [5] 41.6% | [6] 0.8%

O=c1c2cncnc2sc2nc3ccccc3n12
inactive: [1] 16.1% | [2] -9.55% | [3] 28.3% | [4] 11.9% | [5] 15.3% | [6] 23.4%

CC(C)N(C(C)C)S(=O)(=O)c1ccccc1C(O)(c1ccccc1)c1ccccc1
inactive: [1] 47.5% | [2] -1.15% | [3] 39.4% | [4] -7.35% | [5] -0.95% | [6] 5.9%

CNCc1cc(Br)cc(Br)c1O
inactive: [1] 6.9% | [2] -6.2% | [3] 15.4% | [4] -43.1% | [5] 1.45% | [6] -2.6%

O=C(c1ccccc1)c1ccc2c(c1)N=C(c1ccc(Cl)c(Cl)c1)CC(c1ccc3ccccc3c1)N2 (stereo unspecified)
inactive: [1] 22.2% | [2] 15.4% | [3] -7% | [4] -33.5% | [5] -3.6% | [6] 16.6%

COc1ccc(COC(=O)Nc2ccc(Br)cc2)c(OC)c1
inactive: [1] -5.05% | [2] 33.6% | [3] 27.2% | [4] -16.6% | [5] 16.8% | [6] 9.55%

COC1CC(n2ccc(=O)[nH]c2=O)OC1CO (stereo unspecified)
inactive: [1] -8.25% | [2] -10.6% | [3] 2.65% | [4] 28.1% | [5] -25.6% | [6] 6.4%

CCN(CC)c1ccc(C(c2ccc(N(CC)CC)cc2Cl)c2cccc3ccccc23)c(Cl)c1
inactive: [1] 24.8% | [2] 19.8% | [3] 30.3% | [4] 36.2% | [5] 22.4% | [6] 7.85%
